From paper PMC5540273 (PLoS ONE, 2017)

test system: BRAF; details: concentration: 1 μM, replicates: in singlicate; n = 1
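Note: KINOMEscan kinase panel screen.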

SMILES | %Inh
Cc1ccc(NC(=O)c2cccc(C#N)c2)cc1-c1ccc(C(=O)Nc2ccncc2)cc1 [GSK1398463] | 29%
CS(=O)(=O)CCNCc1ccc(-c2ccc3ncnc(Nc4ccc(OCc5ccccc5)c(Cl)c4)c3c2)o1.Cl [GW574783] | 9%
Fc1ccc(-c2ncn(CCCNCc3ccccc3)c2-c2ccncc2)cc1 | 16%
CCc1nc(-c2cccc(C)c2)c(-c2ccnc(NC(=O)c3ccccc3)c2)s1 | 17%
c1ccc(-c2ccc3c(-c4ccnc(Nc5ccc6c(c5)OCCO6)n4)cnn3n2)cc1 [GW818941] | 0%
CSc1ccc(NC2=C(c3ccccc3Cl)C(=O)NC2=O)cc1 [SB-342411] | 21%
FC(F)(F)c1ccc(-c2cc(-c3c[nH]nc3-c3ccccn3)ccn2)cc1 [GW599550] | 0%
COc1ccc(NC(=O)Nc2ccc(C)c(-c3ccc(C(=O)Nc4ccncc4)cc3)c2)cc1 [GSK1398475] | 0%
Fc1ccc(Nc2nccc(-c3c(-c4ccc(Cl)cc4)nn4ncccc34)n2)cc1F [GW829058] | 37%
Cn1cc(-c2ccc3c(c2)CCN3C(=O)Cc2cccc(C(F)(F)F)c2)c2c(N)ncnc21 [GSK2606414] | 12%
O=C(CCO)NCCn1ccc2ncnc(Nc3ccc(Oc4cccc(C(F)(F)F)c4)c(Cl)c3)c21 | 0%
CNc1nccc(-c2c(-c3ccc(F)cc3)ncn2CCCN2CCOCC2)n1 [SB-222516] | 6%
COC(=O)c1cccc(NC(=O)NCCNc2ccnc(Nc3ccc(F)cc3)n2)c1 [GSK1379883] | 0%
CN1CCC(n2cnc(-c3ccc(F)cc3)c2-c2ccnc(NC3CCNCC3)n2)CC1 [SB-229482] | 0%
COc1ccc(NC(=O)c2ccc(-c3cc(-c4nnc(C)o4)ccc3C)cc2)cc1 [GW595885] | 1%
Cl.c1ccc(Cn2ccc3cc(Nc4ncnc5ccccc45)ccc32)cc1 [GW275568] | 0%
Nc1nccc2scc(-c3ccc4c(c3)CCN4C(=O)Cc3cc(F)ccc3F)c12 [GSK2587663] | 3%
C[C@@H]1CCN(C(=O)CO)C[C@@H]1N(C)c1ncnc2[nH]ccc12 | 0%

SMILES | %Inh
FC(F)(F)c1cc(Nc2nccc(-c3c(-c4ccc(Cl)cc4)nn4ncccc34)n2)ccc1Cl [GW829351] | 0%
O=C(Nc1ccccc1)Nc1ccc(Oc2ccc3nccn3n2)cc1 | 0%
Clc1ccc(-c2cc(-c3c[nH]nc3-c3ccccn3)ccn2)cc1 [GW681251] | 0%
CCCc1ccc(S(=O)(=O)NC2CCN(c3ccnc(Nc4ccc(OC)cc4)n3)C2)cc1 (centres unmarked) [GSK1379737] | 0%
O=C(Nc1n[nH]c2nc(-c3ccco3)c(Br)cc12)c1ccc(CN2CCCC2)cc1.O=C(O)[C@H](O)[C@@H](O)C(=O)O [SB-742352] | 0%
CCC(CC)(CC)n1cnc2c(N)ncnc21 [SKF-97620] | 10%
Clc1cc(Nc2ncnc3cc[nH]c23)ccc1OCc1ccccn1 | 0%
CCn1c(-c2ccncc2)nc2cnccc21 [SB-735216] | 19%
Cl.Cl.c1ccc(-c2cc3ccncc3cc2OC2CCNCC2)cc1 [GSK1122999] | 0%
O=c1cc(N2CCOCC2)nc2n(Cc3cccc(Cl)c3)ccn12 [GSK2296823] | 10%
COc1ccc(Nc2nccc(N3CCC(NC(=O)c4cccc(NC(C)=O)c4)C3)n2)cc1 (centres unmarked) [GSK1379732] | 0%
Cc1ccc(O)cc1Nc1cc(C(F)(F)F)nc2ccc(-c3ccncc3)cc12 [GW630823] | 0%
O=C(NCCCN1CCCC1=O)c1cnc(NCc2cc(Cl)ccc2Cl)nc1NC1CCNCC1 | 39%
COc1cc2ncnc(Nc3ccc(OCc4ccccc4Br)c(Cl)c3)c2cc1OC.Cl [GI261590] | 7%
Cc1cccc(-c2nc(Nc3ccc4[nH]nnc4c3)c3ccccc3n2)n1 [GW867587] | 0%
CC(=O)Nc1n[nH]c2ncc(-c3ccccc3)cc12 [SB-548492] | 0%
COC(=O)c1c(-c2ccccc2)c2cc(Cl)ccc2c(=O)n1Cc1ccc(S(C)(=O)=O)cc1 | 65%
